# Bioassay records as filed in PubChem BioAssay.
# USP2a block: inhibitors of human ubiquitin-specific protease USP2a; USP2 core, Ub-CHOP2 coupled fluorogenic reporter, 485/531; Potency, µM (titrated, usually from 38.3 µM), for the others: at the top dose activity change, negative = inhibition, hits mostly inhibitors; 330,000 tested, 0.01% active; AID 463254;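 note: potency is the fitted concentration of half-maximal effect; plate controls were DMSO wells for no effect and full inhibition by NEM control for full effect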
#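 Deubiquitinase activity read as fluorescence (485/531 nm) after Ub-CHOP2 cleavage activates the enterokinase reporter on its substrate; USP2 core 10nM, Ub-CHOP2 and substrate 25nM each, 30min compound preincubation then 60min RT; data normalized to NEM, curves fitted.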
# USP1-UAF1 inh: blocks the human USP1/UAF1 deubiquitinase complex. O94782. recombinant USP1/UAF1, Ub-Rhodamine cleavage fluorescence. Potency, µM (highest dose often 57.1 µM), without a hit: top-dose activity change, negative = inhibition, most hits filed as inhibitors. 390,000 tested, 0.23% active; note: potency is the fitted concentration of half-maximal effect; nearly all actives have a fitted effect of over 60% in size
# Target sequence (O94782 whole entry, looked up): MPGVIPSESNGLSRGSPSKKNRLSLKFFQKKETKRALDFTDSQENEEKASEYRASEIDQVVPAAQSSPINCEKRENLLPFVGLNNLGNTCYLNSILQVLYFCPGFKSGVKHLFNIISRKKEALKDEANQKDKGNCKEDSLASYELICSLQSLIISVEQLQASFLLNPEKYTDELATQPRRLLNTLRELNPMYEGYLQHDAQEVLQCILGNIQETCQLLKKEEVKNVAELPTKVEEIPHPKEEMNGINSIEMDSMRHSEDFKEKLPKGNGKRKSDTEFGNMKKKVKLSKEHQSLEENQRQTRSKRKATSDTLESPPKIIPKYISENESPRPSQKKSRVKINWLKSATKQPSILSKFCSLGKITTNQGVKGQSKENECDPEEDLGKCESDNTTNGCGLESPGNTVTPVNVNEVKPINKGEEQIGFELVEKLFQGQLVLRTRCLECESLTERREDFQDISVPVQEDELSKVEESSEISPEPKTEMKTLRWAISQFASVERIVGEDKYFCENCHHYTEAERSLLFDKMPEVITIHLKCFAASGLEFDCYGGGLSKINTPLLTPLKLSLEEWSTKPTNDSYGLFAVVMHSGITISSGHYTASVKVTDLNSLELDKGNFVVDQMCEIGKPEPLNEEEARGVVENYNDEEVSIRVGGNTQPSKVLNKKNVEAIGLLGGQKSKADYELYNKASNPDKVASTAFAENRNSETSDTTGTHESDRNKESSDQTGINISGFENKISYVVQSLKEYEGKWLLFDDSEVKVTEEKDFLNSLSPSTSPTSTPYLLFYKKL
#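 Step one: compound is pinned into 1nM USP1/UAF1 in HEPES pH 7.8 buffer with TCEP. Step two: 15 min room-temperature incubation. Step three: Ub-Rho (150nM final) starts cleavage, tracked by fluorescence over six one-minute reads.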
# PI5P4Ka inh: blocks human PI5P4K alpha kinase activity | P48426 | PI5P4Kalpha enzyme, ADP-Glo luminescence, 60 min; hits give low values | max response, % | 330,000 tested, 1.2% active; active = max response of -50% or lower; inconclusive = between -30% and -50%; inactive = -30% or higher; note: value at the top dose of about 77 µM
#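 Human PI5P4Kalpha with substrate in 0.038 M HEPES pH 7.4, 0.28 mM EGTA, 0.1% CHAPS, 5% DMSO; reaction started with 5 microM ATP (final), 60 min at room temperature. ADP formed read by ADP-Glo luminescence.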
# PLK1 PBD block: inhibitors of human PLK1 polo-box domain binding; P53350; Plk1 PBD binding of FITC phosphopeptide, fluorescence polarization; 360,000 tested, 2.8% active; Potency, µM, without a hit: max response, negative = inhibition, most hits filed as inhibitors; note: potency is the fitted concentration of half-maximal effect; series mostly up to about 57 µM; nearly all actives have a fitted effect of over 65% in size
# WRN inhibitor: inhibitors of human WRN helicase. Q14191. WRN helicase unwinding, fluorescent forked duplex, kinetic. Potency, µM (top dose mostly 114 µM), for inactives: at the highest dose activity change, negative = inhibition, most hits filed as inhibitors. 360,000 tested, 0.46% active. AID 651768; note: potency is the fitted concentration of half-maximal effect; nearly all actives have a fitted effect of over 55% in size
#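 WRN at 20 nM final was preincubated with compound for 15 min at room temperature; reaction started with 100 nM forked duplex oligonucleotide carrying fluorophore and quencher plus 2 mM ATP (final). Unwinding followed kinetically by red fluorescence (ex 525/em 598 nm).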
# * hit, by the source's call; u = inconclusive; x = no result shown; [ ] = dose if it differs, or a comment. The list is not random: actives were taken first. Their share in the collection is about 3.3%. Unless noted, calls come from the whole dose curve; as a rule, active = well fitted curve in the direction sought with a large enough effect; inconclusive = small, poorly fitted or top-dose-only effect, or another doubt; inactive = no such curve, though single readings can be large; an effect the other way counts as inactive or inconclusive. Unless noted, % is set by controls: 0 for no effect and ±100 for the full control effect.
SMILES,USP2a block,USP1-UAF1 inh,PI5P4Ka inh,PLK1 PBD block,WRN inhibitor
Cc1ccc(OCc2cc(C(=O)N(C)Cc3cnc4ccccn34)no2)cc1C,0%,-20%,-15,21µM*,3%
CC(C)(C)C1CCc2c(sc(NC(=O)C3CC=CCC3C(=O)O)c2C#N)C1 (centres undefined),0%,-24%,2,21µM*,-29%[57.1 µM]
Cc1ccc(Nc2n[nH]c(=S)s2)cc1,x,-9%,-68*,24µM*,3%
COC(=O)/C=C1\SC(=NC(=O)c2ccc(-c3ccccc3)cc2)NC1=O,-2%,u,-63*,19µM*,-5%[11.6 µM]
COc1ccccc1NC1=C(N2CCCCC2)C(=O)c2ccccc2C1=O,2%,18µM*,3,-15%,-28%
S=c1[nH]cnc2scc(-c3ccc(Cl)cc3)c12,1%,-17%,-23,8.4µM*,-4%
CC(NC(=O)c1ccc2c(c1)sc1nc(-c3ccccc3)cn12)C12CC3CC(CC(C3)C1)C2 (centres undefined),x,4%,x,x,x
CCc1ccc(CNC(=O)Cn2nc(C)c3c(C)n(-c4ccc(C)cc4)nc3c2=O)cc1,x,3%,x,x,x
C/C(=N\NC(=O)c1ccncc1)c1cccnc1,3%,-28%,0,-2%,-1%
Cc1ccc(Nc2nnc(SC/C(O)=C(\C#N)c3nc4ccccc4[nH]3)s2)c(C)c1,-8%,-18%,-60*,u,-26%
c1ccc2c(Nc3nc4c(s3)CCCC4)cccc2c1,-5%,-13%,-13,u,3%
Cc1cccc(OCC(=O)Nc2nnc(S(=O)(=O)N3CCc4ccccc43)s2)c1,x,-23%,x,x,x
CN(Cc1ccco1)C(=O)c1ccc2c(c1)N(Cc1ccccc1F)C(=O)c1ccccc1S2,x,-24%,x,x,x
CCc1ccc(-n2c(=O)c3sc4ccccc4c3n(Cc3cccc(F)c3)c2=O)cc1,x,-29%,x,x,x
Oc1cccc(-c2nc3ccccc3s2)c1,1%,-23%,-10,-18%,-34%
COc1ccc(CCNC(=O)c2cc(Nc3ccccc3)nc3ccccc23)cc1OC,x,-12%,x,x,x
O=C(Nc1cnc2ccccc2c1)N1CCOCC1,-1%,3%,-3,27µM*,4%
CCOc1nc(Nc2cc(Cl)ccc2OC)nc(OCC)n1,2%,4%,-1,-1%,-3%
COC(=O)NCC12CC3CC(C1)CC(CNC(=O)OC)(C3)C2,0%,3%,-9,12µM*,1%
COc1ccc(Cl)c2sc(N(CCN(C)C)C(=O)CCS(=O)(=O)c3ccc(C)cc3)nc12,0%,-15%,20,-2%,-4%
CC(=O)N/N=C/c1cc(C)n(-c2ccc(Br)cc2)c1C,-2%,-18%,-4,7%,-19%[57.1 µM]
O=C1O/C(=C/c2ccccc2)c2ccccc21,0%,-25%,13,7%,-21%[57.1 µM]
CC(=O)c1ccc(NC(=O)c2ccc3nc(-c4ccco4)c(-c4ccco4)nc3c2)cc1,u,u,-110*,24µM*,25µM*
Oc1ccc(Nc2nc(NCC3CCCO3)c3ccccc3n2)cc1 (centres undefined),0%,-10%,-4,5%,35µM*
Cc1ccc2oc(=O)c3cc(C(=O)Nc4ccccc4C(N)=O)sc3c2c1,x,-16%,x,x,x
SMILES,USP2a block,USP1-UAF1 inh,PI5P4Ka inh,PLK1 PBD block,WRN inhibitor
CC(C)OC(=O)c1ccc(NCc2cc(O)ccc2O)cc1,x,-24%,-16,u,-11%
O=C(NC(NNc1ccc([N+](=O)[O-])cc1)(C(F)(F)F)C(F)(F)F)c1ccc(F)cc1,4%,-19%,-71*,-26%,u
CCc1ccc(NCc2cc3ccc(OC)cc3n(CC(=O)Nc3ccc(F)cc3F)c2=O)cc1,x,-26%,x,x,x
Cc1ccc(-c2cc(-c3ccccc3)c(C#N)c(N)n2)o1,-2%,-3%,-58*,21µM*,-19%
COc1ccc(OCC(O)CN2CCN(Cc3ccc4c(c3)OCO4)CC2)cc1 (centres undefined),3%,-2%,-4,7%,-6%
Cc1c(C(=O)N(C)CCC#N)oc2ccc(S(=O)(=O)N3CC(C)CC(C)C3)cc12 (centres undefined),-6%,-9%,0,19µM*,-9%
CC(C)COc1ccc(C(=O)OCCN2CCCCC2)cc1,3%,-5%,-3,-6%,0%
CCOC(=O)c1ccc(NC(=O)C2CCN(S(=O)(=O)Cc3ccccc3)CC2)cc1,x,-15%,x,x,x
O=C(/C=C/c1ccc(O)c(O)c1)c1ccc(S(=O)(=O)N2CCCCCC2)cc1,u,-23%,-64*,-8%,u
Cc1ccc(C)c(S(=O)(=O)ON2C(=O)c3ccccc3C2=O)c1,-1%,-16%,u,2.7µM*,-15%
CCOC(=O)c1c(/N=C/N(C)C)sc(/C=N/Nc2ccccc2)c1-c1ccccc1,0%,u,1,24µM*,-4%
CCOc1ccc(NC(=O)c2ccc3c(c2)CCN3S(=O)(=O)CC)cc1,x,-4%,x,x,x
COc1ccc(C(=O)N/N=C/c2cc3ccccc3[nH]c2=S)cc1,0%,-5%,-23,15µM*,-9%
c1ccc(Cc2nnc3sc(-c4ccc5c(c4)OCO5)nn23)cc1,x,1%,x,20µM*,3%
O=C(Nc1ccc(F)cc1F)c1ccc(-n2cnc3cccnc32)cc1,x,-11%,x,x,x
COc1ccc(-n2nnnc2S(=O)(=O)Cc2ccc(C(=O)O)cc2)cc1,0%,-6%,x,30µM*,u
Cc1ccc2c(C(=O)CN3CCSCC3)c(C)[nH]c2c1,1%,-10%,u,19µM*,1%
CCOC(=O)c1ccc(NC(=O)C2=C(C)C(=O)OC23CCN(C(C)C)CC3)cc1,x,-2%,x,x,x
O=S1(=O)N=C(Nc2nncs2)c2ccccc21,0%,-10%,x,24µM*,-10%
N#Cc1c(-c2ccccc2)[nH]c(=S)[nH]c1=O,0%,-7%,-62*,-5%,-6%
O=c1oc2ccccc2c(O)c1/C=C1\C=Nc2ccccc21,0%,-6%,-56*,0.6µM*,-31%
COc1ccc(C(=O)NCC2(N3CCN(C)CC3)CCCCC2)cc1,x,15%,x,x,x
N#CC(C#N)=C1C=CC=CN1/C(=C\c1ccco1)C(=O)c1ccc(Br)cc1,2%,-23%,4,3µM*,56µM*
O=C(CSc1nnc2c(n1)[nH]c1ccccc12)OCc1ccccc1,-1%,-23%,-2,0%,-7%
CCc1cc2c3c(c1)C(C)CC(C)(C)N3C(=O)/C2=C1\SC(=O)NC1=O (centres undefined),0%,-10%,7,30µM*,1%
CCn1c(SC(C)C(=O)O)nc2sc3c(c2c1=O)CCC3 (centres undefined),2%,-11%,u,u,56µM*
COCCc1nn2c(=O)cc(COC(=O)C(c3ccccc3)c3ccccc3)nc2s1,x,0%,x,x,x
